Among the data in ChEMBL document CHEMBL1961873, “Compounds: GSK PKIS; Assays: Nanosyn kinase panel” (2012) are inhibition values, retold here.

The inhibition is the change of the read-out against control, counted positive when it falls.

The target of experiment [1] is Tyrosine-protein kinase Fyn (Homo sapiens) (UniProt P06241). The settings on record: at 1 µM.
Experiment [2] deals with Tyrosine-protein kinase HCK (Homo sapiens) (UniProt P08631). To be noted: at 0.1 µM.
Experiment [3] shares this target. To be noted: at 1 µM.
The target of experiment [4] is Insulin-like growth factor 1 receptor (Homo sapiens) (UniProt P08069). The settings on record: at 0.1 µM.
Insulin-like growth factor 1 receptor (Homo sapiens), sequence (P08069 31-736 limits assumed): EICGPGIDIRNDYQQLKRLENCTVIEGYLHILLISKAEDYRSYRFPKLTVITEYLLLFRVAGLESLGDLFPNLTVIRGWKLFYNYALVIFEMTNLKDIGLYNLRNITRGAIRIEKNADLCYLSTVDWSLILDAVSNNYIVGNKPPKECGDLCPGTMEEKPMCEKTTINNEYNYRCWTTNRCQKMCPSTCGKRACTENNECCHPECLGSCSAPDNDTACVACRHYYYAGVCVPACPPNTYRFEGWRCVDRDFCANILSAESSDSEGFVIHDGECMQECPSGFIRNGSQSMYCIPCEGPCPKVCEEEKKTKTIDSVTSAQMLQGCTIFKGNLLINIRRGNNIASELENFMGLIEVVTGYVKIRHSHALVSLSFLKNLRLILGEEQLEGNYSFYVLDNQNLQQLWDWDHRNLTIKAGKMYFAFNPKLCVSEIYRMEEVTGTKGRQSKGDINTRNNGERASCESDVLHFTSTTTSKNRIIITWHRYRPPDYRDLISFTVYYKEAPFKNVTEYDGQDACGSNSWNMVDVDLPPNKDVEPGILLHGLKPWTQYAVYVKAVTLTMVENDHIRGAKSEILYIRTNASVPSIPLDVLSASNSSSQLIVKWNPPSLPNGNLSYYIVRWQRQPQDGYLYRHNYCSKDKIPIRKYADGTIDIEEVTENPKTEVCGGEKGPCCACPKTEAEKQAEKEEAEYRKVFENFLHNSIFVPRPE
Insulin-like growth factor 1 receptor (Homo sapiens), sequence (P08069 741-1367 limits assumed): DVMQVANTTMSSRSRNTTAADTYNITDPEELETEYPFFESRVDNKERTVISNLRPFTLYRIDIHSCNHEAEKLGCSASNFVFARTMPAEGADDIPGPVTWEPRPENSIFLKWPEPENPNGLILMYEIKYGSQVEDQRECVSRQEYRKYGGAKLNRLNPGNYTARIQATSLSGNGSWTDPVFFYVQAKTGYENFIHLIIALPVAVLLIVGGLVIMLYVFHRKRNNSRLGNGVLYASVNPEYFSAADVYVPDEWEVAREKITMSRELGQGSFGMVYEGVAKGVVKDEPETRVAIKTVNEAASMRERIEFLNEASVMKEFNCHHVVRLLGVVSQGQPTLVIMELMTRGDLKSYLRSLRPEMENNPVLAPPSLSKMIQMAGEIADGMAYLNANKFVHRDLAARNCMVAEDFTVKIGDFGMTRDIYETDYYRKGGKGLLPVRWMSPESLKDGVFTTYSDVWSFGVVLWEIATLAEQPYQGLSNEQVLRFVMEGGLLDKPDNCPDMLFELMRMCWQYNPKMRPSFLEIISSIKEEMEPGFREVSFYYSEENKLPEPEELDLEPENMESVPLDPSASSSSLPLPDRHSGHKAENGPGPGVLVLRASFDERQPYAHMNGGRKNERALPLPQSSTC
The target is the same in experiment [5]. The settings on record: at 1 µM.
The target in experiment [6] is Insulin receptor (Homo sapiens) (UniProt P06213). To be noted: at 0.1 µM.
Experiment [7] shares this target. To be noted: at 1 µM.
The target in experiment [8] is Insulin receptor-related protein (Homo sapiens) (UniProt P14616). The settings on record: at 0.1 µM.
Insulin receptor-related protein (Homo sapiens), sequence (P14616 27-742 limits assumed): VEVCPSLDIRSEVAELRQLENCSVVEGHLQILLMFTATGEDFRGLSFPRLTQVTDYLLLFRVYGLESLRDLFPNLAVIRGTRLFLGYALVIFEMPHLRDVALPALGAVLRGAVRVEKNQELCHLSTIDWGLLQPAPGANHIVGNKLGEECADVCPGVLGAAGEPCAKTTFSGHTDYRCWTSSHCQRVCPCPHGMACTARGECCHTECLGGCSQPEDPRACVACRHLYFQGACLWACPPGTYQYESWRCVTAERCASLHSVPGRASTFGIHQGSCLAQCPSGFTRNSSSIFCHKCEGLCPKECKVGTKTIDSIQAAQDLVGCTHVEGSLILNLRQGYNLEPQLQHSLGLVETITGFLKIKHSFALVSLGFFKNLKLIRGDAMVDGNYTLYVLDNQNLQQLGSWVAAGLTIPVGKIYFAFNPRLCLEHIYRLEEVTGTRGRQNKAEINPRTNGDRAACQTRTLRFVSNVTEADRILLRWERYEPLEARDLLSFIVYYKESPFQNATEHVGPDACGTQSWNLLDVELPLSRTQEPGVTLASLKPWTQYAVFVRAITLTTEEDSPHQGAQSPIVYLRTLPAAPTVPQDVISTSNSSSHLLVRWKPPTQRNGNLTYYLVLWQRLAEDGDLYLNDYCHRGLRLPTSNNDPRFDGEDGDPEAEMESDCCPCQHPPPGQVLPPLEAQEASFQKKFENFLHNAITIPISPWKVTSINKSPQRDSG
Insulin receptor-related protein (Homo sapiens), sequence (P14616 747-1297 limits assumed): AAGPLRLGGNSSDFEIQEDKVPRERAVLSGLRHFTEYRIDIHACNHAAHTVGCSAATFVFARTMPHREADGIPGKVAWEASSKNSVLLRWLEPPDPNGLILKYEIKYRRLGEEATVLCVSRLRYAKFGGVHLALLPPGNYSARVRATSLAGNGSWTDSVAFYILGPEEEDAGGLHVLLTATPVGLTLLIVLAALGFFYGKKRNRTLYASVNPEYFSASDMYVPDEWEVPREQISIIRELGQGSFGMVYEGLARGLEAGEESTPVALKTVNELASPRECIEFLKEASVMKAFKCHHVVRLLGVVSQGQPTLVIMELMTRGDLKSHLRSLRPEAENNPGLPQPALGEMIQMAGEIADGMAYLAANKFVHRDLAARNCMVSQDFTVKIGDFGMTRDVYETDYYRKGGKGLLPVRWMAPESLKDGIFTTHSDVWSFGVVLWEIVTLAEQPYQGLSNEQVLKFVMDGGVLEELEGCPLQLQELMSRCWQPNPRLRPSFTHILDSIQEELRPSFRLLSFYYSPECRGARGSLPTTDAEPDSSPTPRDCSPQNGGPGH
For experiment [9] the target is unchanged. To be noted: at 1 µM.
The target of experiment [10] is T1, Tyrosine-protein kinase ITK/TSK (Homo sapiens) (UniProt Q08881).
T1 sequence (whole entry): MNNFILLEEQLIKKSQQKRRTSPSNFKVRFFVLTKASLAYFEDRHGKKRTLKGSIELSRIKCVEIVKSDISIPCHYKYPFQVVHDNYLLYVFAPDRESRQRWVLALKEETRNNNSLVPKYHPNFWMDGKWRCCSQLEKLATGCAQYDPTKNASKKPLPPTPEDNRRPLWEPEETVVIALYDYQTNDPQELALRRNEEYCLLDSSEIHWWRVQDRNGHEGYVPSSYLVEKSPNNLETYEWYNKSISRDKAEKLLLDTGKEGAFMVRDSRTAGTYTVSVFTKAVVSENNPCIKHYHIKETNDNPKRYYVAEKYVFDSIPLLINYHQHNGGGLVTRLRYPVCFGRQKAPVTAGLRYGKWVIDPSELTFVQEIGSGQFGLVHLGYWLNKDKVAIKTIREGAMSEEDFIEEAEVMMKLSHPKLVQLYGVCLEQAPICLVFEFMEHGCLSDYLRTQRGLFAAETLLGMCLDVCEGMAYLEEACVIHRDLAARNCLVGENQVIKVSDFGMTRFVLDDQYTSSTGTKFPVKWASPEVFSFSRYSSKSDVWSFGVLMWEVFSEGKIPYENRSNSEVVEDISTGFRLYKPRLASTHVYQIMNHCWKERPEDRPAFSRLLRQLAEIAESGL
The settings on record: at 0.1 µM.

Experiment [11] deals with T1, Tyrosine-protein kinase ITK/TSK (Homo sapiens). To be noted: at 1 µM.
Experiment [12] addresses Tyrosine-protein kinase JAK1 (Homo sapiens) (UniProt P23458). To be noted: at 0.1 µM.
Experiment [13] shares this target. To be noted: at 1 µM.
For experiment [14], the target named is Tyrosine-protein kinase JAK2 (Homo sapiens) (UniProt O60674). The settings on record: at 0.1 µM.
For experiment [15] the target is unchanged. To be noted: at 1 µM.
The target of experiment [16] is T2, Tyrosine-protein kinase JAK3 (Homo sapiens) (UniProt P52333).
T2 sequence (whole entry): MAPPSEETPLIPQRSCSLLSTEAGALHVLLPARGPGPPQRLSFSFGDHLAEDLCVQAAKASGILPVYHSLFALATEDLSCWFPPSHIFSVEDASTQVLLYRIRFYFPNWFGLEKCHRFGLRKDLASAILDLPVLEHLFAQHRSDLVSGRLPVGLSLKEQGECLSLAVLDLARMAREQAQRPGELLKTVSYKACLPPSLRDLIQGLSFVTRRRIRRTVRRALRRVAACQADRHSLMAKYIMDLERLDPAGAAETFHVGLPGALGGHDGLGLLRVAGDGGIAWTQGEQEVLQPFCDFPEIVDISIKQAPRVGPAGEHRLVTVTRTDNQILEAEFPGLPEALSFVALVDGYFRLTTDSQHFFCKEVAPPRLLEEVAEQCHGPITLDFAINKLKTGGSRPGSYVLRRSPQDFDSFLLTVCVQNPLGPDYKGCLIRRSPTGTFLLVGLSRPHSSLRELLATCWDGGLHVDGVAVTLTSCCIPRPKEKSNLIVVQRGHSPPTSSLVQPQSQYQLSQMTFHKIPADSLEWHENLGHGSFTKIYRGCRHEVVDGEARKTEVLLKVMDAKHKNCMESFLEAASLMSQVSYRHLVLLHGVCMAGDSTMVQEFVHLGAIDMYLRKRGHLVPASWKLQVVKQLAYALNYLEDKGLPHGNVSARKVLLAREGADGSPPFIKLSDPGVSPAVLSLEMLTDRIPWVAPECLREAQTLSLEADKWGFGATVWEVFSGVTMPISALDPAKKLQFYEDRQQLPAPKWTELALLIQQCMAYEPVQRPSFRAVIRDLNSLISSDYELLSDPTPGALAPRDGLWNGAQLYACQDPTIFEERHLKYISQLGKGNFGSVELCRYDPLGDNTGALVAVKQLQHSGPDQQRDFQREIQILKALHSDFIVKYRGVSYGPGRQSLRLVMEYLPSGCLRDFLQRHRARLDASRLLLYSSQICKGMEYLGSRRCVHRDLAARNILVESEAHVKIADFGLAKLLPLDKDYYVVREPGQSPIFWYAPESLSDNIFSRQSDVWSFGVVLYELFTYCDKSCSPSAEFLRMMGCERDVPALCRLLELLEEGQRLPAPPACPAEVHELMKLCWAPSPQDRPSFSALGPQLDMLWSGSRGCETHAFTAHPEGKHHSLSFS
The settings on record: at 0.1 µM.

In experiment [17] the target is T2, Tyrosine-protein kinase JAK3 (Homo sapiens). The settings on record: at 1 µM.
Experiment [18] deals with Vascular endothelial growth factor receptor 2 (Homo sapiens) (UniProt P35968). To be noted: at 0.1 µM.
Vascular endothelial growth factor receptor 2 (Homo sapiens), sequence (P35968 whole entry): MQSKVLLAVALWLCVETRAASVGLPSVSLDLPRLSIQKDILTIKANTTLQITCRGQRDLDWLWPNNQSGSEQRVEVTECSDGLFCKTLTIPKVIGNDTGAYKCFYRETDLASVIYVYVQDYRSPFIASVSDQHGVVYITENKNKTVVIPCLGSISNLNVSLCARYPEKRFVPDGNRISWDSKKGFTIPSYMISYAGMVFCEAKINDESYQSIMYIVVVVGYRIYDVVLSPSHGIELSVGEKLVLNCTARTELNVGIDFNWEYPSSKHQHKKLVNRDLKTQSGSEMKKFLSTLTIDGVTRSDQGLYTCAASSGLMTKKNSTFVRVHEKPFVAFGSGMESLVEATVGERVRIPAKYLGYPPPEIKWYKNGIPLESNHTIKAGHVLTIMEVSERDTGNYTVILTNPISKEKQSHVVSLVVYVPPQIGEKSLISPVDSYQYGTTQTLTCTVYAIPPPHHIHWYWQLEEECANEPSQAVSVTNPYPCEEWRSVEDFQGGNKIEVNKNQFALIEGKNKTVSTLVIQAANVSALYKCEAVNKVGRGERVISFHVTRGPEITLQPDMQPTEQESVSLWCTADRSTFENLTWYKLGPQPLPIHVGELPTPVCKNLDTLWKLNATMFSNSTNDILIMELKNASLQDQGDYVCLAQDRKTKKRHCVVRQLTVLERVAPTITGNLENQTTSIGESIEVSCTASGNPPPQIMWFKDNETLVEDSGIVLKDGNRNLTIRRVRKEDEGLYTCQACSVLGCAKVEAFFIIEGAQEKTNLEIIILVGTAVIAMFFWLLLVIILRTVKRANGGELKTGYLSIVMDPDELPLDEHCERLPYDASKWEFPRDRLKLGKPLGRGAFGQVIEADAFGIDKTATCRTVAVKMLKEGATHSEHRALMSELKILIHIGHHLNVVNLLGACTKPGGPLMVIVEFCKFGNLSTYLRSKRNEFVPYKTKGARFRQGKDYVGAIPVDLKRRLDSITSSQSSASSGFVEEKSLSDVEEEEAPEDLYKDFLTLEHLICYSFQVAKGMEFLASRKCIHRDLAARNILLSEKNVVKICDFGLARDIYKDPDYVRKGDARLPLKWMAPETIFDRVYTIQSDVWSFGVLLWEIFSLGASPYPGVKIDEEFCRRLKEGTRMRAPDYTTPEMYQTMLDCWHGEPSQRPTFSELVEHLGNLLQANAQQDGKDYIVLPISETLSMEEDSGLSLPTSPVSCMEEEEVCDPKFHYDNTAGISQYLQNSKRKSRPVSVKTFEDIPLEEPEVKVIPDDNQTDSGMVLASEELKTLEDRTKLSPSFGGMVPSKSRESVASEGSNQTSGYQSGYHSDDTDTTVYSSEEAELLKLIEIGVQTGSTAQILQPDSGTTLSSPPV
For experiment [19] the target is unchanged. The settings on record: at 1 µM.
Experiment [20] has as its target Mast/stem cell growth factor receptor Kit (Homo sapiens) (UniProt P10721). To be noted: at 0.1 µM.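 Note: values are mean inhibition of KIT, from the GSK PKIS dataset.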

Tyrosine-protein kinase Fyn (Homo sapiens), sequence (P06241 2-537 limits assumed): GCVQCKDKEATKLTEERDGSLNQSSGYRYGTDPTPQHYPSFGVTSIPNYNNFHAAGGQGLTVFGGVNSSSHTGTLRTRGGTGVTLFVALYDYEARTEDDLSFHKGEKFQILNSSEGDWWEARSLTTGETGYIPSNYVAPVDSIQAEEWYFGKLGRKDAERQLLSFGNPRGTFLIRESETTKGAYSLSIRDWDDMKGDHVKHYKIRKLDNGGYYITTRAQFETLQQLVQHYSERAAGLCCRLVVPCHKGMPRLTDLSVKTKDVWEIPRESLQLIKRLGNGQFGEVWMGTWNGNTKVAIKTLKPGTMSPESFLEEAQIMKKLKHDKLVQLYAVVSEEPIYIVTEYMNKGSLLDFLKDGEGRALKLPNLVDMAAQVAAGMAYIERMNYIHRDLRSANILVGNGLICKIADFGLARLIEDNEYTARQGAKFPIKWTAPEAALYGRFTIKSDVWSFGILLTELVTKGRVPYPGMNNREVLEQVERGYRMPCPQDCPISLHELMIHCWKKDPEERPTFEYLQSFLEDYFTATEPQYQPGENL
Tyrosine-protein kinase HCK (Homo sapiens), sequence (P08631 2-526 limits assumed): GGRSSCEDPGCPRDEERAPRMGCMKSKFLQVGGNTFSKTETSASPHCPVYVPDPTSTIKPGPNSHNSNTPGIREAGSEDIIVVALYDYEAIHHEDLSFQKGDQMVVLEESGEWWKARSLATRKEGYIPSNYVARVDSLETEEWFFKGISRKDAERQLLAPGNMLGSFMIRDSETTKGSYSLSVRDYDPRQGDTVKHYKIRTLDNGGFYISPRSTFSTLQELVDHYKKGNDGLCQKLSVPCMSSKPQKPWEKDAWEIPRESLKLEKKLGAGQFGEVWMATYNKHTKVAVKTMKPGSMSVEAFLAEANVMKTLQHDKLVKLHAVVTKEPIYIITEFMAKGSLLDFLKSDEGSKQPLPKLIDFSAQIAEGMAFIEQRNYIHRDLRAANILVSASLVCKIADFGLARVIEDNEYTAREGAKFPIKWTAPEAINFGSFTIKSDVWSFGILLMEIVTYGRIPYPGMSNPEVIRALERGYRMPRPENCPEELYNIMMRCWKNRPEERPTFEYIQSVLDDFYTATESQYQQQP

Turning to `COc1cc2c(cc1Nc1nc(N3CCc4ccccc43)c3cc[nH]c3n1)N(C(=O)CN(C)C)CC2`, the inhibition was determined as 1.51% in [1]; 5.42% in [2]; 10% in experiment [3]; 103% in [4]; 98.4% in [5]; 93% in experiment [6]. Also, the inhibition in [7] is 91%; in experiment [8], 72.3%; in experiment [9] it was 90.3%; in experiment [10], 0.83%; in experiment [11], 1.52%; in experiment [12], -0.01%. For the same compound, the inhibition was -3.36% in experiment [13]; 1.69% in [14]; 0.18% in experiment [15]; 0.19% in experiment [16]; 0.18% in experiment [17]; 1.11% in experiment [18]. Further, the inhibition came out at 0.21% in [19] and 3.11% in [20].
In the case of `COc1ccc(-c2coc3ncnc(N)c23)cc1`, the inhibition in experiment [1] was 2.02%; in experiment [2], 5.63%; in experiment [3], 8.51%; in experiment [4] it was 1.64%; in [5], 2.38%; in experiment [6] it was 5.22%. Further, the inhibition in experiment [7] came out at 6.33%; in [8] it was 1.82%; in experiment [9], 1.27%; in experiment [10] it was 1.41%; in experiment [11], 1.48%; in [12] it was 0.98%. Further, the inhibition is 2.67% in experiment [13]; 1.71% in experiment [14]; 2.08% in [15]; -1.56% in experiment [16]; 2.35% in experiment [17]; 6.15% in experiment [18]. Also, the inhibition was 9% in experiment [19] and 5.17% in experiment [20].
Turning to `CCCN1CCC(Oc2cc(Nc3nc(Nc4cccc(F)c4C(N)=O)c4cc[nH]c4n3)c(OC)cc2Cl)CC1`, the inhibition amounted to 3.01% in experiment [1]; 4.1% in experiment [2]; 7.31% in experiment [3]; 57.2% in experiment [4]; 91.8% in experiment [5]; 64% in experiment [6]. Further, the inhibition in experiment [7] was 88%; in [8], 4.74%; in experiment [9], 37.6%; in [10], 0.65%; in experiment [11] it was 1.18%; in experiment [12], -1.95%. In addition, the inhibition in [13] was -2.49%; in experiment [14], 0.96%; in experiment [15], 1.42%; in experiment [16] it was 0.62%; in experiment [17], 1.56%; in experiment [18] it was 9.18%. For the same compound, the inhibition in [19] is 18.5%; in experiment [20], -0.76%.
For `Cc1nnc(-c2ccc(C)c(-c3ccc(C(=O)Nc4cccc(C#N)c4)cc3)c2)o1`, the inhibition in [1] was 3.47%; in experiment [2] it was 4.32%; in [3] it was 5.14%; in experiment [4] it was 1.24%; in [5] it was 0.79%; in experiment [6] it was 4.34%. In addition, the inhibition is 3.89% in [7]; -0.6% in experiment [8]; 1.65% in experiment [9]; 0.98% in experiment [10]; 0.58% in [11]; 1.77% in experiment [12]. Moreover, the inhibition was 6.74% in experiment [13]; -0.14% in [14]; -0.34% in [15]; -1.17% in [16]; 1.29% in experiment [17]; 3.3% in [18]. The inhibition in experiment [19] came to 7.82%; in experiment [20] it was 5.68%.
As to `COc1ccc(-c2nn3ncccc3c2-c2ccnc(Nc3ccc(Cl)c(C(F)(F)F)c3)n2)cc1`, the inhibition in [1] was 6.37%; in [2] it was 1.57%; in [3] it was 4.58%; in [4] it was 0.1%; in experiment [5] it was -0.08%; in experiment [6], 3.14%. The inhibition in experiment [7] is 2.37%; in [8] it was -1.6%; in [9], 1.11%; in experiment [10] it was 0.94%; in [11], 0.32%; in experiment [12], 1.77%. In addition, the inhibition in [13] was 10.6%; in experiment [14], -0.46%; in experiment [15], -0.98%; in experiment [16], -0.77%; in experiment [17], -0.67%; in experiment [18] it was 1.69%. The inhibition is 4.52% in [19] and 1.4% in [20].
Regarding `Cc1cccc(-c2n[nH]cc2-c2ccc3ncccc3n2)n1`, the inhibition in experiment [1] was 6.38%; in experiment [2] it was 0.57%; in [3] it was 5.58%; in [4], 1.27%; in experiment [5], -0.01%; in experiment [6], -0.03%. The inhibition in experiment [7] is 2.58%; in [8], -0.57%; in [9], -0.38%; in [10] it was 0.38%; in [11] it was 1.48%; in experiment [12], -0.09%. The inhibition in [13] is 3.85%; in experiment [14], -0.23%; in experiment [15], -0.14%; in [16] it was 0.65%; in experiment [17], 3.06%; in experiment [18], 61.3%. The results for the inhibition in [19] and in experiment [20] were 83.2% and -0.25%, respectively.
`Fc1cccc(COc2ccc(Nc3ncnc4cc(-c5ccc[nH]5)sc34)cc2Cl)c1`: the inhibition is 4.86% in experiment [1]; 3.68% in experiment [2]; 9.04% in experiment [3]; -6.59% in [4]; -4.84% in experiment [5]; 5.37% in [6]. In addition, the inhibition is 6% in experiment [7]; -0.19% in experiment [8]; 0.95% in [9]; -2.3% in experiment [10]; -1.9% in experiment [11]; 2.84% in experiment [12]. For the same compound, the inhibition in [13] was 13.6%; in experiment [14] it was 1.26%; in [15] it was 3.62%; in experiment [16] it was -3.97%; in [17], -1.5%; in experiment [18], 6.01%. In addition, the inhibition in [19] was found to be 11.8%; in experiment [20] it was 2.16%.
